Data: publication PMC7826789 (International Journal of Molecular Sciences, 2021)

Assays:
Details in all cases: Compound Concentration (nM):1000
KIT-autoinhibited = system: KIT-autoinhibited
KIT = system: KIT
LATS1 = system: LATS1
LATS2 = system: LATS2
LCK = system: LCK
LIMK1 = system: LIMK1
LIMK2 = system: LIMK2
LKB1 = system: T1, LKB1
T1 construct: gene STK11

LOK = system: T2, LOK
T2 construct: gene STK10

LRRK2(G2019S) = system: LRRK2(G2019S)
LRRK2 = system: LRRK2
LTK = system: LTK
LYN = system: LYN
LZK = system: T3, LZK
T3 construct: gene MAP3K13

MAK = system: MAK
MAP3K15 = system: MAP3K15
MAP3K1 = system: MAP3K1
MAP3K2 = system: MAP3K2
MAP3K3 = system: MAP3K3
MAP3K4 = system: MAP3K4
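Also: KINOMEscan scanMAX binding as percent activity remaining versus control; lower means stronger binding.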

Row | SMILES | Percent Control (KIT-autoinhibited) | Percent Control (KIT) | Percent Control (LATS1) | Percent Control (LATS2) | Percent Control (LCK) | Percent Control (LIMK1) | Percent Control (LIMK2) | Percent Control (LKB1) | Percent Control (LOK) | Percent Control (LRRK2(G2019S)) | Percent Control (LRRK2) | Percent Control (LTK) | Percent Control (LYN) | Percent Control (LZK) | Percent Control (MAK) | Percent Control (MAP3K15) | Percent Control (MAP3K1) | Percent Control (MAP3K2) | Percent Control (MAP3K3) | Percent Control (MAP3K4)
1 | Cl.O=C(O[C@H]1CN[C@H](C#Cc2cc3ncnc(Nc4ccc5c(cnn5Cc5ccccc5)c4)c3s2)C1)N1CCOCC1 [GSK200398A] | 96% | 100% | 100% | 100% | 81% | 100% | 100% | 100% | 63% | 84% | 97% | 85% | 76% | 100% | 100% | 95% | 56% | 97% | 89% | 82%
2 | Cl.O=C(Nc1ccc(Oc2ccc3[nH]c(NC(=O)c4ccccc4)nc3c2)cc1)Nc1cc(C(F)(F)F)ccc1F [GW709042A] | 86% | 1.4% | 98% | 85% | 50% | 95% | 93% | 100% | 1% | 68% | 39% | 9.5% | 72% | 100% | 100% | 100% | 57% | 100% | 84% | 100%
3 | CN(C)CCNC(=O)Nc1ccc(N(C)c2ccnc(Nc3ccc(CS(C)(=O)=O)cc3)n2)cc1.Cl [GW830900A] | 59% | 0.1% | 92% | 88% | 93% | 85% | 100% | 83% | 14% | 76% | 83% | 100% | 100% | 75% | 100% | 100% | 82% | 69% | 84% | 99%
4 | CN(C)c1cc2c(Nc3ccc4c(cnn4Cc4ccccc4)c3)ncnc2cn1 [GW282974X] | 100% | 100% | 100% | 65% | 77% | 100% |  | 100% | 20% | 93% | 97% |  | 89% | 100% | 98% | 100% |  | 90% | 73% | 88%
5 | O=C(Nc1n[nH]c2nc(-c3ccc(O)cc3)c(Br)cc12)C1CC1 [SB-725317] | 86% | 84% | 100% | 94% | 83% | 100% | 100% | 100% | 95% | 96% | 89% | 60% | 100% | 100% | 39% | 94% | 60% | 84% | 97% | 100%
6 | CCS(=O)(=O)c1ccc(OC)c(Nc2ncc(-c3cccc(OC)c3)o2)c1 [GW580509X] | 20% | 9.1% | 100% | 100% | 46% | 100% | 100% | 100% | 100% | 100% | 100% | 100% | 53% | 100% | 100% | 100% | 68% | 100% | 100% | 100%
7 | COc1cccc(-c2c[nH]c3c(N/N=C/c4ccncc4)ncnc23)c1 [GW814408X] | 38% | 5% | 100% | 89% | 7.5% | 100% | 84% | 88% | 100% | 89% | 100% | 98% | 50% | 93% | 100% | 100% | 92% | 65% | 57% | 100%
8 | O=C1Nc2ccc(C(=O)c3ccco3)cc2C1=Cc1cc(Cl)c(O)c(Cl)c1 [GW406108X] | 82% | 62% | 100% | 92% | 89% | 100% | 100% | 100% | 94% | 6.9% | 13% | 93% | 86% | 94% | 100% | 90% | 63% | 96% | 78% | 100%
9 | C/C(Nc1ccc(S(N)(=O)=O)cc1)=C1/C(=O)Nc2ccccc21 [GW335962X] | 28% | 99% | 100% | 83% | 91% | 100% | 94% | 86% | 79% | 47% | 55% | 78% | 87% | 97% | 98% | 93% | 62% | 53% | 55% | 100%
10 | COc1ccccc1-c1cc(/C=C2\C(=O)Nc3ncc(Br)cc32)cc(Br)c1O [GW442130X] | 100% | 70% | 100% | 100% | 100% | 100% | 100% | 73% | 100% | 93% | 100% | 100% | 100% | 84% | 100% | 89% | 99% | 100% | 100% | 100%
11 | COc1cc(N2CCN(C(C)C)CC2)ccc1Nc1nc(Nc2ccc(F)cc2C(=O)NC[C@@H](O)CO)c2cc[nH]c2n1 [GSK1392956A] | 100% | 100% | 100% | 95% | 100% | 92% | 75% | 81% | 100% | 5.4% | 12% | 66% | 92% | 100% | 100% | 93% | 86% | 100% | 88% | 94%
12 | COc1cc(/C=N/Nc2ncnc3[nH]ncc23)ccc1O [GW578748X] | 57% | 56% | 100% | 52% | 42% | 100% | 100% | 100% | 100% | 49% | 54% | 100% | 86% | 100% | 100% | 96% | 49% | 67% | 85% | 93%
13 | C[C@@H](Oc1cc(-n2cnc3ccc(OC4CCN(C)CC4)cc32)sc1C(N)=O)c1ccccc1Cl [GSK579289A] | 81% | 32% | 100% | 65% | 82% | 100% | 100% | 100% | 3.3% | 75% | 77% | 24% | 93% | 78% | 100% | 95% | 41% | 83% | 65% | 67%
14 | NS(=O)(=O)c1ccc(N/N=C2\C(=O)Nc3ccc(-c4cnco4)cc32)cc1 [GW276655] | 81% | 58% | 56% | 65% | 89% | 60% | 67% | 100% | 92% | 17% | 44% | 100% | 100% | 62% | 100% | 75% | 100% | 79% | 74% | 82%
15 | COC(=O)Nc1nc2ccc(Oc3ccc(NC(=O)Nc4cc(C(F)(F)F)ccc4F)cc3)cc2s1.Cl [GW693917A] | 87% | 0.5% | 100% | 80% | 2.2% | 43% | 62% | 100% | 0.6% | 74% | 39% | 18% | 19% | 78% | 100% | 100% | 53% | 92% | 79% | 80%
16 | Cl.O=S1CCN(Cc2ccc(-c3ccc4ncnc(Nc5ccc(OCc6ccccc6)c(F)c5)c4c3)o2)CC1 [GW576924A] | 100% | 100% | 100% | 100% | 100% | 100% | 100% | 100% | 100% | 100% | 98% | 100% | 100% | 100% | 100% | 94% | 81% | 100% | 100% | 100%
17 | COc1ccc2[nH]c3c4[nH]c5ccc(OC)cc5c4c4c(c3c2c1)C(=O)NC4=O [GW296115X] | 72% | 24% | 100% | 43% | 85% | 91% | 81% | 99% | 88% | 2.6% | 2.8% | 58% | 69% | 77% | 82% | 64% | 71% | 85% | 59% | 100%
18 | COc1ccc2cc(-c3c(-c4ccncc4)nc(-c4ccc(S(C)(=O)=O)cc4C)n3C)ccc2c1 [SB-633825] | 91% | 74% | 67% | 70% | 54% | 74% | 29% | 100% | 1.3% | 90% | 96% | 23% | 66% | 65% | 86% | 83% | 60% | 60% | 79% | 90%
19 | CCc1ccc(Oc2nccc(-c3c(-c4ccc(F)cc4)ncn3C3CCNCC3)n2)cc1 [SB-242719] | 100% | 83% | 100% | 70% | 74% | 75% | 100% | 84% | 97% | 83% | 100% | 95% | 100% | 95% | 100% | 91% | 67% | 98% | 66% | 93%
20 | COc1cc2ncnc(Nc3ccc4c(cnn4Cc4ccccc4)c3)c2cc1OC.Cl [GW282449A] | 100% | 100% | 100% | 100% | 23% | 95% | 100% | 100% | 13% | 100% | 100% | 46% | 46% | 100% | 100% | 98% | 84% | 100% | 100% | 100%
